This excerpt belongs to a sample that is enriched for hits.
VHR inh color – VHR1 phosphatase inhibitors, primary screen, biochemical, colorimetric, HTS. 50,000 compounds, 0.7% hits. inhibition, % at 20 µM. Dual specificity protein phosphatase 3 (Homo sapiens), P51452. recombinant VHR phosphatase, colorimetric substrate read-out; in the data active = inhibition above about 60%
Target sequence (P51452 whole entry, looked up): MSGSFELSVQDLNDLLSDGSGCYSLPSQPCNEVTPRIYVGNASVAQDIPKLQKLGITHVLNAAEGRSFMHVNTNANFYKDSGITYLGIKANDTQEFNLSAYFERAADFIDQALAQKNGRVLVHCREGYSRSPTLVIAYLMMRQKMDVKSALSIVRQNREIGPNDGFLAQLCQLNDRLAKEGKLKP
* = called active by the depositor.

SMILES	VHR inh color
O=C(O)CC(Cc1ccccc1)C(=O)O (centres undefined)	-4
Cn1cc(/C=C2/SC(=Nc3ccccc3)NC2=O)c2ccccc21	-93
Cc1sc2nc(-c3ccc(C(C)C)cc3)[nH]c(=O)c2c1C	3
COc1ccc(N2C(=O)/C(=C/c3cc(C)n(-c4ccccc4)c3C)C(=O)NC2=S)cc1	89
O=C(O)C(Cc1ccccc1)n1c(O)c(/C=C2\C=Nc3ccccc32)sc1=S (centres undefined)	-5
Cc1ccc(S(=O)(=O)N/N=C/C=C/c2ccc(N(C)C)cc2)cc1[N+](=O)[O-]	-8
Cc1ccc(-c2nc3ccccc3c(=O)n2-c2cccnc2)cc1	13
CSc1ccc(C2NC(=O)c3ccccc3N2)cc1 (centres undefined)	14
O=C1CCCC2=C1C(c1ccc(F)cc1)Nc1ccc(C(=O)c3ccccc3)cc1N2 (centres undefined)	35
Cc1nc(N)sc1-c1csc(Nc2ccc(S(N)(=O)=O)cc2)n1	26
Cc1ccccc1OCC(=O)Nc1ccccc1C(C)C	-10
CCOC(=O)C1=C(O)/C(=C/c2ccc(C)o2)SC1=Nc1ccc([N+](=O)[O-])cc1	1
CCOc1cc(C(=O)Nc2sc(C(=O)N(CC)CC)c(C)c2C(=O)OC(C)C)cc(OCC)c1OCC	-8
COc1ccccc1NC(=O)C1=C(C)NC(=S)NC1c1ccccc1F (centres undefined)	7
CCOc1ccc(N2C(=O)CC(N3CCC(C(N)=O)CC3)C2=O)cc1 (centres undefined)	-21
COc1cccc(/C=C2/C(=O)NC(=O)N(c3cc(C)cc(C)c3)C2=O)c1O	-8
CCOC(=O)c1sc(NC(=O)C2c3ccccc3Oc3ccccc32)c(C(N)=O)c1C	-3
CCOc1ccccc1C1Nc2ccccc2NC2=C1C(=O)CC(c1ccc(OC)c(OC)c1)C2 (centres undefined)	44
O=C1NC(=S)N(c2cccc(Cl)c2)C(=O)/C1=C\C=C\c1ccccc1[N+](=O)[O-]	88*
O=C(Oc1cccc(-c2cnc3ccccc3n2)c1)c1cccc(S(=O)(=O)N2CCOCC2)c1	4
O=C(Nc1ccc(I)cc1Cl)c1cccc(OCc2ccccc2)c1	2
O=C1CC(c2ccccc2)CC2=C1C(c1ccc(F)c(Br)c1)Nc1ccccc1N2 (centres undefined)	-6
Cc1ccc(-c2nc(N/N=C/c3ccc(N(C)C)cc3)c3ccccc3n2)cc1	-4
CCCOC(=O)c1ccc(NC(=O)c2cc(Cl)c(OC)c(Cl)c2)cc1	-11
CCC(C)N1C(=O)C(=O)N(C2CCCCC2)C1=O (centres undefined)	-7
SMILES	VHR inh color
Cc1n[nH]c(C)c1CCC(=O)N/N=C/c1ccc(O)cc1	-15
COC(=O)CCCC[C@H]1SC[C@H]2NC(=O)NC21O (some centres undefined)	-12
COc1cc2c(cc1NC(=O)CC(C)=O)oc1ccccc12	18
CCOc1cccc(C2CC(=O)Nc3c2cc(Br)c2ccccc32)c1 (centres undefined)	-3
COc1ccc(/C=C2/SC(=Nc3ccc(O)cc3)NC2=O)cc1	19
CC1=C(C(=O)OC(C)C)C(c2cc(Br)ccc2F)CC(=O)N1 (centres undefined)	102*
CCn1c2ccccc2c2cc(CNCc3ccc(OC)cc3)ccc21	-7
C1=C=CC(OCCOc2ccc(/C=N/n3cnnc3)cc2)=CC=1	-16
CCCC1=NN2C(=N)/C(=C/c3ccc(-c4ccccc4C(=O)OC)o3)C(=O)N=C2S1	116*
CC(C)C1=NN2C(=N)/C(=C/c3ccc(-c4ccc([N+](=O)[O-])cc4)o3)C(=O)N=C2S1	-4
CC(=O)N(c1ccc(Cl)cc1)S(=O)(=O)c1ccc(Cl)cc1	-8
O=C(O)c1cccc2c1NC(c1ccc(Cl)cc1)C1CC=CC21 (centres undefined)	86*
COc1ccc(N(CC(=O)NCCc2ccc(OC)c(OC)c2)S(=O)(=O)c2ccccc2)cc1	-16
COc1cc([N+](=O)[O-])ccc1NC(=O)c1cccc2ccccc12	-5
CC(=O)c1c(C(C)=O)c(C)n(-c2ccc(C)cc2)c1C	-9
Nc1nc(SCc2ccc(Cl)cc2)nc2sc3c(c12)CCN(Cc1ccccc1)C3	4
CCOc1cc(C2Nc3ccccc3NC3=C2C(=O)CC(c2ccccc2)C3)cc(Br)c1O (centres undefined)	99*
S=C(S)N(CCN(Cc1cccs1)C(=S)S)Cc1cccs1	98*
CCOC(=O)c1oc2cccc(O)c2c1CNCc1ccccc1	-5
Cc1cc(=O)oc2cc(OCc3ccc(F)cc3)c(Cl)cc12	-2
CCN(CC)C(=O)c1sc(NC(=O)c2cc(OC)cc(OC)c2)c(C(=O)OC)c1C	95*
Cc1ccc([N+](=O)[O-])cc1NC(=O)C1CC(O)CN1C(=O)Oc1ccccc1 (centres undefined)	4
O=C1CC(c2ccc(Cl)cc2)CC2=C1C(c1ccc3c(c1)OCO3)Nc1ccccc1N2 (centres undefined)	-20
COc1cc(/C=C2/C(=O)NC(=S)N(c3ccccc3)C2=O)ccc1OCc1ccc([N+](=O)[O-])cc1	19
Cc1ccc(/C=C2\SC(=S)N(CC(=O)O)C2=O)o1	27
SMILES	VHR inh color
O=C(/C=C/c1cccc([N+](=O)[O-])c1)N1CCN(c2cccc(Cl)c2)CC1	-2
Cc1cc(Cl)ccc1OCC(=O)N1CCOCC1	-10
CC(C)(C)C1(O)CC(C(F)(F)F)=NN1C(=O)COc1ccccc1 (centres undefined)	-20
COc1ccc(C2C3C(=O)N(c4ccc(Br)cc4)C(=O)C3N3CCCN23)cc1 (centres undefined)	2
COc1ccc(C2CC(=O)C3=C(C2)Nc2ccccc2NC3c2cccc(OC)c2OC)cc1OC (centres undefined)	-1
C#CCn1cc(/C=C2\C(=O)NC(=O)N(c3ccc(Cl)cc3)C2=O)c2ccccc21	82*
CC1=C(C(=O)OCc2ccccc2)C(c2ccccc2[N+](=O)[O-])CC(=O)N1 (centres undefined)	97*
Cc1ccccc1OCC(=O)Nc1ccc(Cl)cc1Cl	-7
CC1=C(C(=O)OCc2ccccc2)C(c2c(F)cccc2Cl)CC(=O)N1 (centres undefined)	112*
O=C(COc1ccc(Cl)cc1Cl)Oc1ccccc1[N+](=O)[O-]	3
O=C(O)c1cc(-c2cn[nH]c2-c2ccccc2)nc2ccc3ccccc3c12	110*
O=C1NC(=O)N(c2ccc(Cl)cc2)C(=O)/C1=C/c1ccc(F)cc1	-15
CN(C)c1ccc(/C=C/C=C/c2cc[n+](CCCS(=O)(=O)[O-])cc2)cc1	100*
O=c1[nH]c(=S)[nH]c2sc3c(c12)CCN(Cc1ccccc1)C3	51
O=C1CC(c2ccc(F)c(Br)c2)c2ccc3ccccc3c2N1 (centres undefined)	-8
COc1ccc(C2CC(=O)C3=C(C2)Nc2ccccc2NC3c2ccc(C)o2)cc1 (centres undefined)	94*
CC(C)CC(Nc1c(C(=O)Nc2ccc(Cl)cc2)cc([N+](=O)[O-])cc1[N+](=O)[O-])C(=O)O (centres undefined)	80
CCOc1c(/C=C(\C#N)C(N)=O)c2ccccc2n1-c1c(Cl)cccc1Cl	-5
COc1cccc(/C=C2/C(=O)NC(=O)N(c3cccc(C)c3)C2=O)c1O	107*
O=C1N=c2ccccc2=C1c1sc(Nc2cccc(O)c2)nc1O	0

From PubChem BioAssay
